According to PubChem BioAssay AID1159580 (chemical genetic matrix, 2015):
“And” between values parts separate entries of the source, which are not always exact repeats. Equal entries are not always repeated. The campaign covered roughly 5,500 compounds. About 2,000 (36%) were called active. About 18% were inconclusive and are not listed. Rule as the data show it: active = normalized growth mostly below about 0.91 (no sharp cut-off); inconclusive = no clear call, values can overlap the other calls; inactive = mostly above about 0.92. The list shows a part of the results.

Assay: chemical genetic growth profiling, strain panel (AID 1159580);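 also: tested at 20 µM; growth read once vehicle control cultures reached saturation at 30 °C; 1 = growth at the plate median or of vehicle wells; lower values mean less growth of the strain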
Conditions: S. cerevisiae deletion strains, growth OD

Measured: normalized growth

NC[C@H]1O[C@H](OC2[C@@H](N)C[C@@H](N)[C@H](O[C@H]3O[C@H](CO)[C@@H](O)[C@H](N)[C@H]3O)[C@H]2O)[C@H](O)[C@@H](O)[C@@H]1O (some centres undefined)
inactive: locus YAL013W, strain DEP1, active compounds read low 0.997 | locus YAL021C, strain ccr4, active compounds read low 0.993 | locus YAL026C, strain drs2, active compounds read low 0.998 | locus YAL030W, strain snc1, active compounds read low 1 | locus YBL061C, strain skt5, active compounds read low 1.01 | locus YBR009C, strain hhf1, active compounds read low 1.01 | locus YBR021W, strain FUR4, active compounds read low 0.97 | locus YBR023C, strain chs3, active compounds read low 0.983 | locus YBR171W, strain sec66, active compounds read low 0.989 | locus YBR229C, strain ROT2, active compounds read low 0.988 | locus YBR231C, strain swc5, active compounds read low 0.998 | locus YBR279W, strain paf1, active compounds read low 1.01 | locus YCL011C, strain gbp2, active compounds read low 0.999 | locus YCL016C, strain dcc1, active compounds read low 0.985 | locus YCL029C, strain bik1, active compounds read low 0.985 | locus YCL061C, strain MRC1, active compounds read low 0.99 | locus YCL069W, strain vba3, active compounds read low 0.998 | locus YCR088W, strain abp1, active compounds read low 0.994 | locus YDL005C, strain med2, active compounds read low 0.994 | locus YDL035C, strain GPR1, active compounds read low 1.02 | locus YDL040C, strain nat1, active compounds read low 1 | locus YDL074C, strain BRE1, active compounds read low 0.991 | locus YDL101C, strain DUN1, active compounds read low 0.986 | locus YDL134C, strain PPH21, active compounds read low 1.01 | locus YDL185W, strain tfp1, active compounds read low 0.997 | locus YDL192W, strain arf1, active compounds read low 0.98 | locus YDR001C, strain nth1, active compounds read low 0.995 | locus YDR069C, strain doa4, active compounds read low 1 | locus YDR101C, strain arx1, active compounds read low 0.99 | locus YDR137W, strain rgp1, active compounds read low 0.997 | locus YDR150W, strain NUM1, active compounds read low 1 | locus YDR159W, strain sac3, active compounds read low 1 | locus YDR162C, strain NBP2, active compounds read low 1 | locus YDR195W, strain ref2 0.961 | locus YDR297W, strain sur2, active compounds read low 0.998 | locus YDR318W, strain mcm21, active compounds read low 0.978 | locus YDR334W, strain swr1, active compounds read low 0.988 | locus YDR335W, strain msn5, active compounds read low 1 | locus YDR388W, active compounds read low 0.993 | locus YDR392W, strain spt3, active compounds read low 0.935 | locus YDR502C, strain sam2, active compounds read low 1.01 | locus YEL003W, strain gim4, active compounds read low 1.01 | locus YEL037C, strain rad23, active compounds read low 1.01 | locus YEL061C, strain CIN8 (second series), active compounds read low 0.999 | locus YEL061C, strain CIN8, active compounds read low 0.997 | locus YER015W, strain faa2, active compounds read low 0.978 | locus YER016W, strain bim1, active compounds read low 1.01 | locus YER110C, active compounds read low 0.97 | locus YER111C, strain swi4, active compounds read low 0.994 | locus YER155C, strain BEM2 (second series), active compounds read low 0.993 | locus YER155C, strain BEM2, active compounds read low 0.993 | locus YER167W, strain BCK2, active compounds read low 0.989 | locus YFR010W, strain ubp6, active compounds read low 1 | locus YGL078C, strain dbp3, active compounds read low 0.973 | locus YGL086W, strain mad1, active compounds read low 1 | locus YGL167C, strain pmr1, active compounds read low 1.01 | locus YGL173C, strain kem1, active compounds read low 0.996 | locus YGL227W, strain vid30, active compounds read low 0.991 | locus YGL240W, strain doc1, active compounds read low 0.99 | locus YGL248W, strain PDE1, active compounds read low 0.984 | locus YGL253W, strain hxk2, active compounds read low 1.01 | locus YGR135W, strain pre9, active compounds read low 0.943 | locus YGR252W, strain gcn5, active compounds read low 0.967 | locus YHR013C, strain ard1, active compounds read low 0.982 | locus YHR027C, strain rpn1, active compounds read low 1 | locus YHR030C, strain SLT2, active compounds read low 0.991 | locus YHR079C, strain IRE1 (second series), active compounds read low 0.982 | locus YHR079C, strain IRE1, active compounds read low 0.993 | locus YHR094C, strain hxt1, active compounds read low 0.975 | locus YHR129C, strain ARP1, active compounds read low 0.994 | locus YHR142W, strain chs7, active compounds read low 0.998 | locus YHR200W, strain rpn10, active compounds read low 0.993 | locus YIL066C, strain RNR3, active compounds read low 0.994 | locus YIL073C, strain SPO22, active compounds read low 0.954 | locus YIL125W, strain kgd1, active compounds read low 0.987 | locus YIR030C, strain dcg1, active compounds read low 0.99 | locus YJL092W, strain hpr5, active compounds read low 1 | locus YJL095W, strain BCK1 (second series), active compounds read low 0.997 | locus YJL095W, strain BCK1, active compounds read low 0.99 and 1.01 | locus YJL115W, strain asf1, active compounds read low 0.997 | locus YJL129C, strain trk1, active compounds read low 0.991 | locus YJL134W, strain LCB3, active compounds read low 0.996 | locus YJL154C, strain vps35, active compounds read low 0.992 | locus YJL164C, strain tpk1, active compounds read low 0.991 | locus YJL166W, strain qcr8, active compounds read low 0.99 | locus YJL168C, strain set2, active compounds read low 0.978 | locus YJL187C, strain SWE1 (second series), active compounds read low 0.984 | locus YJL187C, strain SWE1, active compounds read low 0.997 | locus YJR043C, strain POL32, active compounds read low 1.03
